# Over roughly 18,000 sequences, “log2 normalized intensity” has its median near 0.39; the highest 2% begin near 6.6. The entries come from a sample that favours the highest values as a whole.
# Molecular target: T1, HNF4alpha2 (COS-7 nuclear extract) (Homo sapiens, UniProt P41235 1-474)
# T1 sequence: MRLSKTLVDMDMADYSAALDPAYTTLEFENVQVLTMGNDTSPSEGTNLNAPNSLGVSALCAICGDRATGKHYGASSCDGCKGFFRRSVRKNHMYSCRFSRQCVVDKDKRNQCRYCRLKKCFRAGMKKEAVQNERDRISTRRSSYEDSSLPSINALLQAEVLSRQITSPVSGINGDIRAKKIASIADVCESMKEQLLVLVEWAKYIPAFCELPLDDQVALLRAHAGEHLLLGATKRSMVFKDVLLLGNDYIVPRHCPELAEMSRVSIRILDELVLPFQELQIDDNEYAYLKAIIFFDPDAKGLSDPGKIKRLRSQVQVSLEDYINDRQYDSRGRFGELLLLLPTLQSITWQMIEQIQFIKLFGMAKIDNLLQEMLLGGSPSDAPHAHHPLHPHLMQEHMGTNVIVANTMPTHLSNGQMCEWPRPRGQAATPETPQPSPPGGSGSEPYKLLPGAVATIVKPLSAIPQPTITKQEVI
# Assay: protein-binding microarray; COS-7 nuclear extract on double-stranded Agilent 4x180k PBM; binding buffer, salt, pH and temperature not given in the material; high values mean tight binding
# Conditions: chain copies: 2; label: 3' end of strand 1 on the slide; dsDNA, one strand shown
# Outline: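 Using CaPO4, COS-7 cells were transiently transfected with a human HNF4α isoform expression vector, and their nuclear extracts were applied to a custom Agilent SurePrint G3 4x180k double-stranded oligonucleotide array (~60 nt; ~44,000 test sequences in quadruplicate). Bound HNF4α was imaged at 2-µm resolution with an Agilent G2565CA scanner. Agilent software supplied the background-corrected, normalized gProcessedSignal that serves as the binding signal.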
row,Sequence,binding signal
1,TGCCCTTTGTCCAGGGTGAGAGGGACCCTTGCCTAGGGAGATTAGAGTATCGGTCGA,2.41 log2 normalized intensity
2,TACCCCTGTGGTTGACCTTTAGTCTCTAGCGCCTAGGGAGATTAGAGTATCGGTCGA,6.48 log2 normalized intensity
3,AGGTTAAGACTTTGAATCAGTAAATATTTGGCCTAGGGAGATTAGAGTATCGGTCGA,0.901 log2 normalized intensity
4,GGCTTCTGGACTATGCCTTGAACTTTAAGGGCCTAGGGAGATTAGAGTATCGGTCGA,2.21 log2 normalized intensity
5,CAGTTGACCTTTGAACACCACAAGTTTGAAGCCTAGGGAGATTAGAGTATCGGTCGA,6.31 log2 normalized intensity
6,ATCTAGGTGAGGGATGAGGACTTTGATCAGGCCTAGGGAGATTAGAGTATCGGTCGA,6.01 log2 normalized intensity
7,GAGGTTCCTGGAACTCTGACCTTTGCCCCCGCCTAGGGAGATTAGAGTATCGGTCGA,10.5 log2 normalized intensity
8,TCACCAGGATGGGCCATGACCTTTACCCCCGCCTAGGGAGATTAGAGTATCGGTCGA,9.28 log2 normalized intensity
9,AGGAGGAGGTTCCTGGAACTCTGACCTTTGGCCTAGGGAGATTAGAGTATCGGTCGA,5.97 log2 normalized intensity
10,AGATGGTCTCAGGTGGAGATAAGGAATTTGGCCTAGGGAGATTAGAGTATCGGTCGA,-0.171 log2 normalized intensity
11,ACTGAATGTGACCTTTTGGACCACAGAGTGGCCTAGGGAGATTAGAGTATCGGTCGA,5.39 log2 normalized intensity
12,TTGGCTCTTATGTCCCTCCTGACCTTTGGAGCCTAGGGAGATTAGAGTATCGGTCGA,8.6 log2 normalized intensity
13,TTCCACTGACTTGCAACCTTTGCCCTGTTGGCCTAGGGAGATTAGAGTATCGGTCGA,6.31 log2 normalized intensity
14,GCTGTGTCCCACAGGGAAAGTATGGGTCAGGCCTAGGGAGATTAGAGTATCGGTCGA,1.12 log2 normalized intensity
15,GGGTCAGAACCTGCCCATGACCTTTGGACTGCCTAGGGAGATTAGAGTATCGGTCGA,11.1 log2 normalized intensity
16,CAGGGGTCATCAGATAGATGGTCAGTGAACGCCTAGGGAGATTAGAGTATCGGTCGA,1.44 log2 normalized intensity
17,GGACTTGATCCATTCTACCCCTGTGGTTGAGCCTAGGGAGATTAGAGTATCGGTCGA,2.25 log2 normalized intensity
18,TAAGACTAACCTTTGACCATCCACGGATGCGCCTAGGGAGATTAGAGTATCGGTCGA,4.62 log2 normalized intensity
19,TTTCATTCCACTGACTTGCAACCTTTGCCCGCCTAGGGAGATTAGAGTATCGGTCGA,6.76 log2 normalized intensity
20,CTTGTAAGCCACAGTACAAAGGTGAGCTTTGCCTAGGGAGATTAGAGTATCGGTCGA,3.57 log2 normalized intensity
21,GAGTGACCTGGTATTGCAAGTATTTCACCCGCCTAGGGAGATTAGAGTATCGGTCGA,1.57 log2 normalized intensity

row,Sequence,binding signal
1,GATCCAAAAGACCCAGGTGTGTTGCAACTTGCCTAGGGAGATTAGAGTATCGGTCGA,0.84 log2 normalized intensity
2,CAAACTTCTCCACTCTTCATAATTACCATTGCCTAGGGAGATTAGAGTATCGGTCGA,0.957 log2 normalized intensity
3,AGCAGTCTGAGTAGGAAAGACTTGCTCATTGCCTAGGGAGATTAGAGTATCGGTCGA,-0.18 log2 normalized intensity
4,CCACTGGAGTCTTGTTTGTCAAGTTTGGTAGCCTAGGGAGATTAGAGTATCGGTCGA,1.81 log2 normalized intensity
5,GGCAGATATGAAAGAGCCATGGACTGCTGAGCCTAGGGAGATTAGAGTATCGGTCGA,-0.302 log2 normalized intensity
6,TGTAACTAACAACTGACCTTGCAGGCCAGGGCCTAGGGAGATTAGAGTATCGGTCGA,-0.838 log2 normalized intensity
7,GAAACCCTAAACCTGCAAACCTTTGACCTTGCCTAGGGAGATTAGAGTATCGGTCGA,5.31 log2 normalized intensity
8,AATAGTGACCTCTGCTGGCCAGTGGAAAACGCCTAGGGAGATTAGAGTATCGGTCGA,1.08 log2 normalized intensity
9,TGATAAGCAAGATGACTTTGGTCTAGACACGCCTAGGGAGATTAGAGTATCGGTCGA,0.829 log2 normalized intensity
10,GTCTAATTGTGCTGAGAGAGTCCTTGTTTGGCCTAGGGAGATTAGAGTATCGGTCGA,1.63 log2 normalized intensity
11,CATGTGGTCCTAAGACTAACCTTTGACCATGCCTAGGGAGATTAGAGTATCGGTCGA,7.89 log2 normalized intensity
12,GGATGCCCTTTGACCTCTGCTTCCTGCTACGCCTAGGGAGATTAGAGTATCGGTCGA,5.58 log2 normalized intensity
13,GATGTTCTACACTGCTTACCCTGCAGTGTGGCCTAGGGAGATTAGAGTATCGGTCGA,0.052 log2 normalized intensity
14,ATGTGGTCCTAAGACTAACCTTTGACCATCGCCTAGGGAGATTAGAGTATCGGTCGA,7.45 log2 normalized intensity
15,AAGATTTATCAGGTCTTTCTTTCAGAACAGGCCTAGGGAGATTAGAGTATCGGTCGA,0.622 log2 normalized intensity
16,CAGATGGATTGATAGACTTATCTCAGCCTGGCCTAGGGAGATTAGAGTATCGGTCGA,-0.761 log2 normalized intensity
17,CACTGAGATAAAAATGGCCAAAGGTTGCCAGCCTAGGGAGATTAGAGTATCGGTCGA,2.09 log2 normalized intensity
18,GAGATGAGGCTCAGACCTGACCTTTGGATTGCCTAGGGAGATTAGAGTATCGGTCGA,7.99 log2 normalized intensity
19,TACTTTGGACTGGGGACCTGGTCTGAGATAGCCTAGGGAGATTAGAGTATCGGTCGA,1.75 log2 normalized intensity
20,GCAGGGGATGCCCTTTGACCTCTGCTTCCTGCCTAGGGAGATTAGAGTATCGGTCGA,8.18 log2 normalized intensity
21,TGAATATGTACATGGACTTTGAACCAAGATGCCTAGGGAGATTAGAGTATCGGTCGA,8.36 log2 normalized intensity
